Reference: article PMC11006913
Residue numbers refer to the chain shown, from its start.

Tests used:
Assay in all cases: PBM; 200 nM protein, PBS
Settings in all cases: dsDNA, one strand shown
SIX6 [1] = molecular target: T1, SIX6 (Homo sapiens, UniProt O95475 114-200, L167I)
T1 sequence: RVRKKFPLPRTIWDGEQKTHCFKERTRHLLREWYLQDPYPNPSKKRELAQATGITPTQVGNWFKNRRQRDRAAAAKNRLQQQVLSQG

SIX6 [2] = molecular target: T2, SIX6 (Homo sapiens, UniProt O95475 114-200, L143V)
T2 sequence: T1 sequence with L30V, I54L

SIX6 [3] = molecular target: T3, SIX6 (Homo sapiens, UniProt O95475 114-200, H141N)
T3 sequence: T1 sequence with H28N, I54L

SIX6 [4] = molecular target: T4, SIX6 (Homo sapiens, UniProt O95475 114-200, T165P)
T4 sequence: T1 sequence with T52P, I54L

SIX6 [5] = molecular target: T5, SIX6 (Homo sapiens, UniProt O95475 114-200, L167M)
T5 sequence: T1 sequence with I54M

SIX6 [6] = molecular target: T6, SIX6 (Homo sapiens, UniProt O95475 114-200, L143M)
T6 sequence: T1 sequence with L30M, I54L

SIX6 [7] = molecular target: T7, SIX6 (Homo sapiens, UniProt O95475 114-200, L143I)
T7 sequence: T1 sequence with L30I, I54L

SIX6 [8] = molecular target: T8, SIX6 (Homo sapiens, UniProt O95475 114-200, T165G)
T8 sequence: T1 sequence with T52G, I54L

SIX6 [9] = molecular target: T9, SIX6 (Homo sapiens, UniProt O95475 114-200, T139Q)
T9 sequence: T1 sequence with T26Q, I54L

SIX6 [10] = molecular target: T10, SIX6 (Homo sapiens, UniProt O95475 114-200, T165A)
T10 sequence: T1 sequence with T52A, I54L

SIX6 [11] = molecular target: T11, SIX6 (Homo sapiens, UniProt O95475 114-200, L167V)
T11 sequence: T1 sequence with I54V

SIX6 [12] = molecular target: T12, SIX6 (Homo sapiens, UniProt O95475 114-200)
T12 sequence: T1 sequence with I54L

SIX6 [13] = molecular target: T13, SIX6 (Homo sapiens, UniProt O95475 114-200, T165I)
T13 sequence: T1 sequence with T52I, I54L

Sequence | binding signal (SIX6 [1]) | binding signal (SIX6 [2]) | binding signal (SIX6 [3]) | binding signal (SIX6 [4]) | binding signal (SIX6 [5]) | binding signal (SIX6 [6]) | binding signal (SIX6 [7]) | binding signal (SIX6 [8]) | binding signal (SIX6 [9]) | binding signal (SIX6 [10]) | binding signal (SIX6 [11]) | binding signal (SIX6 [12]) | binding signal (SIX6 [13])
CTCGATAC | 10.6 upbm affinity estimate (log intensity, higher = more binding, comparable within an allelic series) | 10 upbm affinity estimate (log intensity, higher = more binding, comparable within an allelic series) | 10.6 upbm affinity estimate (log intensity, higher = more binding, comparable within an allelic series) | 9.7 upbm affinity estimate (log intensity, higher = more binding, comparable within an allelic series) | 10.2 upbm affinity estimate (log intensity, higher = more binding, comparable within an allelic series) | 10.6 upbm affinity estimate (log intensity, higher = more binding, comparable within an allelic series) | 10.1 upbm affinity estimate (log intensity, higher = more binding, comparable within an allelic series) | 10.8 upbm affinity estimate (log intensity, higher = more binding, comparable within an allelic series) | 10.8 upbm affinity estimate (log intensity, higher = more binding, comparable within an allelic series) | 10.6 upbm affinity estimate (log intensity, higher = more binding, comparable within an allelic series) | 10.4 upbm affinity estimate (log intensity, higher = more binding, comparable within an allelic series) | 10.6 upbm affinity estimate (log intensity, higher = more binding, comparable within an allelic series) | 10.5 upbm affinity estimate (log intensity, higher = more binding, comparable within an allelic series)
GATACACC | 11.1 upbm affinity estimate (log intensity, higher = more binding, comparable within an allelic series) | 10.4 upbm affinity estimate (log intensity, higher = more binding, comparable within an allelic series) | 11.1 upbm affinity estimate (log intensity, higher = more binding, comparable within an allelic series) | 9.65 upbm affinity estimate (log intensity, higher = more binding, comparable within an allelic series) | 10.7 upbm affinity estimate (log intensity, higher = more binding, comparable within an allelic series) | 10.9 upbm affinity estimate (log intensity, higher = more binding, comparable within an allelic series) | 10.4 upbm affinity estimate (log intensity, higher = more binding, comparable within an allelic series) | 11.2 upbm affinity estimate (log intensity, higher = more binding, comparable within an allelic series) | 11.2 upbm affinity estimate (log intensity, higher = more binding, comparable within an allelic series) | 11.1 upbm affinity estimate (log intensity, higher = more binding, comparable within an allelic series) | 10.9 upbm affinity estimate (log intensity, higher = more binding, comparable within an allelic series) | 11.1 upbm affinity estimate (log intensity, higher = more binding, comparable within an allelic series) | 10.9 upbm affinity estimate (log intensity, higher = more binding, comparable within an allelic series)
CCGGCGCC | 8.8 upbm affinity estimate (log intensity, higher = more binding, comparable within an allelic series) | 8.98 upbm affinity estimate (log intensity, higher = more binding, comparable within an allelic series) | 8.96 upbm affinity estimate (log intensity, higher = more binding, comparable within an allelic series) | 9.05 upbm affinity estimate (log intensity, higher = more binding, comparable within an allelic series) | 9 upbm affinity estimate (log intensity, higher = more binding, comparable within an allelic series) | 8.85 upbm affinity estimate (log intensity, higher = more binding, comparable within an allelic series) | 9.03 upbm affinity estimate (log intensity, higher = more binding, comparable within an allelic series) | 8.96 upbm affinity estimate (log intensity, higher = more binding, comparable within an allelic series) | 8.96 upbm affinity estimate (log intensity, higher = more binding, comparable within an allelic series) | 8.98 upbm affinity estimate (log intensity, higher = more binding, comparable within an allelic series) | 8.96 upbm affinity estimate (log intensity, higher = more binding, comparable within an allelic series) | 9.02 upbm affinity estimate (log intensity, higher = more binding, comparable within an allelic series) | 8.9 upbm affinity estimate (log intensity, higher = more binding, comparable within an allelic series)
ACTGCCGG | 9.01 upbm affinity estimate (log intensity, higher = more binding, comparable within an allelic series) | 9.11 upbm affinity estimate (log intensity, higher = more binding, comparable within an allelic series) | 9.15 upbm affinity estimate (log intensity, higher = more binding, comparable within an allelic series) | 9.02 upbm affinity estimate (log intensity, higher = more binding, comparable within an allelic series) | 9.04 upbm affinity estimate (log intensity, higher = more binding, comparable within an allelic series) | 9.15 upbm affinity estimate (log intensity, higher = more binding, comparable within an allelic series) | 9.19 upbm affinity estimate (log intensity, higher = more binding, comparable within an allelic series) | 9.17 upbm affinity estimate (log intensity, higher = more binding, comparable within an allelic series) | 9.29 upbm affinity estimate (log intensity, higher = more binding, comparable within an allelic series) | 9.08 upbm affinity estimate (log intensity, higher = more binding, comparable within an allelic series) | 9.11 upbm affinity estimate (log intensity, higher = more binding, comparable within an allelic series) | 9.23 upbm affinity estimate (log intensity, higher = more binding, comparable within an allelic series) | 9.16 upbm affinity estimate (log intensity, higher = more binding, comparable within an allelic series)
GCCGCCCC | 9.02 upbm affinity estimate (log intensity, higher = more binding, comparable within an allelic series) | 9.06 upbm affinity estimate (log intensity, higher = more binding, comparable within an allelic series) | 8.99 upbm affinity estimate (log intensity, higher = more binding, comparable within an allelic series) | 9.17 upbm affinity estimate (log intensity, higher = more binding, comparable within an allelic series) | 9.05 upbm affinity estimate (log intensity, higher = more binding, comparable within an allelic series) | 9.03 upbm affinity estimate (log intensity, higher = more binding, comparable within an allelic series) | 8.92 upbm affinity estimate (log intensity, higher = more binding, comparable within an allelic series) | 9.03 upbm affinity estimate (log intensity, higher = more binding, comparable within an allelic series) | 8.98 upbm affinity estimate (log intensity, higher = more binding, comparable within an allelic series) | 9.08 upbm affinity estimate (log intensity, higher = more binding, comparable within an allelic series) | 8.99 upbm affinity estimate (log intensity, higher = more binding, comparable within an allelic series) | 8.93 upbm affinity estimate (log intensity, higher = more binding, comparable within an allelic series) | 9.05 upbm affinity estimate (log intensity, higher = more binding, comparable within an allelic series)
CGGCCCAA | 9.05 upbm affinity estimate (log intensity, higher = more binding, comparable within an allelic series) | 8.91 upbm affinity estimate (log intensity, higher = more binding, comparable within an allelic series) | 9.04 upbm affinity estimate (log intensity, higher = more binding, comparable within an allelic series) | 8.99 upbm affinity estimate (log intensity, higher = more binding, comparable within an allelic series) | 9.02 upbm affinity estimate (log intensity, higher = more binding, comparable within an allelic series) | 8.96 upbm affinity estimate (log intensity, higher = more binding, comparable within an allelic series) | 8.94 upbm affinity estimate (log intensity, higher = more binding, comparable within an allelic series) | 9.03 upbm affinity estimate (log intensity, higher = more binding, comparable within an allelic series) | 9.14 upbm affinity estimate (log intensity, higher = more binding, comparable within an allelic series) | 8.99 upbm affinity estimate (log intensity, higher = more binding, comparable within an allelic series) | 8.99 upbm affinity estimate (log intensity, higher = more binding, comparable within an allelic series) | 8.99 upbm affinity estimate (log intensity, higher = more binding, comparable within an allelic series) | 9.03 upbm affinity estimate (log intensity, higher = more binding, comparable within an allelic series)
